Holding throughout (assay): NCI-60 one-dose screen, 48 h (100 = growth as untreated, 0 = no growth, -100 = all killed)
For test [1], the system named is SK-MEL-2 melanoma. The settings on record: 10 µM unless noted.
The test system of test [2] is EKVX NSCLC. Particulars: 10 µM unless noted.
For test [3], the system named is SN12C renal. The settings on record: 10 µM unless noted.
Test [4] concerns UO-31 renal. Particulars: 10 µM unless noted.
The subject of test [5] is ACHN renal. The settings on record: 10 µM unless noted.
The subject of test [6] is CAKI-1 renal. The settings on record: 10 µM.
Test [7] has as its system A498 renal. Particulars: 10 µM unless noted.
Test [8] has as its system CCRF-CEM leukemia. The settings on record: 10 µM unless noted.
In test [9] the test system is MOLT-4 leukemia. Particulars: 10 µM unless noted.
Test [10] concerns SR leukemia. Particulars: 10 µM unless noted.
Test [11] concerns RPMI-8226 leukemia. The settings on record: 10 µM unless noted.
In test [12] the test system is OVCAR-8 ovarian. The settings on record: 10 µM unless noted.
For test [13], the system named is OVCAR-5 ovarian. The settings on record: 10 µM unless noted.
Test [14] deals with OVCAR-4 ovarian. Particulars: 10 µM unless noted.
The test system of test [15] is SK-OV-3 ovarian. Particulars: 10 µM unless noted.
The test system of test [16] is IGROV1 ovarian. The settings on record: 10 µM unless noted.
The subject of test [17] is OVCAR-3 ovarian. Particulars: 10 µM unless noted.
In test [18] the test system is HS 578T breast. The settings on record: 10 µM unless noted.
In test [19] the test system is NCI/ADR-RES ovarian. Particulars: 10 µM unless noted.
Test [20] relates to TK-10 renal. Particulars: 10 µM unless noted.

This is part of a sample that, as a whole, favours compounds with a hit. Of some 83,000 tested, about 20% had one in any assay.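 48-hour exposure, single concentration, 96-well plates; percent growth endpoint where 0 means no net growth. Active: below 10.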 Unmarked numbers belong to inactive results. Calls of active or inactive are those of the source.

Take `O=C1c2ccccc2OC=C(c2ccccc2)N1CCCCN1CCCCC1`: the growth in test [1] was 69%; in test [2] it was 39.5%; in [3], 20.4%; in test [4], 85.8%; in [5], 104%; in [6], 101%. Further, the growth in test [7] is 87.1%; in test [8] it was 43.9%; in test [9], 60.6%; in [10] it was 65.2%; in [11] it was 23.6%; in test [12], 51.7%. Also, the growth is 101% in [13]; 58.7% in test [14]; 13.2% in test [15]; 73.7% in test [16]; 63.6% in test [17]; 75.1% in test [18]. The growth in test [19] is 88.8%.

As to `COc1ccc(Cn2cc3c(c2-c2cc(OC)c(OC)c(OC)c2)CCc2c(CO)noc2-3)cc1`, the growth is 49.5% in test [1]; 45.8% in test [2]; 30.3% in test [3]; 30.1% in test [4]; 74.5% in [20]; 18.2% in test [7]. The growth was 16.6% in test [9]; 22.2% in [10]; 21.7% in test [11]; 22.4% in test [12]; 56.6% in test [13]; 68.9% in test [14]. For the same molecule, the growth in [16] was 40.8%; in test [17] it was 5.3% (active); in test [18], 9.56% (active); in test [19], 8.59% (active).

With `O=C(Nc1ccc(-n2ccc3c(NC(=O)c4ccccc4)ncnc32)cc1)c1cccc(C(F)(F)F)c1`, the growth was 85.8% in test [1]; 63.5% in test [2]; 60.7% in test [3]; 45.9% in test [4]; 34% in test [5]; 27.9% in test [6]. Moreover, the growth is 87.5% in test [7]; 28.2% in test [8]; 19.7% in test [9]; 2.8% (active) in [10]; 20.1% in test [11]; 40.9% in test [12]. Further, the growth in [13] is 62.3%; in [14] it was 97.1%; in test [15], 61.2%; in test [16], 43.1%; in test [17] it was 54.4%; in [19], 50.7%.

On to `COc1ccc(-c2nn(-c3ccc(NC(=O)c4cc(Cl)cc(Cl)c4)cc3)cc2-c2ccncc2)cc1Cl`, for which the growth in [1] was 49.9%; in [2], 74.6%; in test [3], 85%; in [4] it was 25%; in test [5] it was 63.6%; in [6], 7.27% (active). The growth was 50.9% in [7]; 54.8% in test [8]; 18.9% in test [9]; 50.7% in test [10]; -11.6% (active) in test [11]; 77.5% in test [12]. Besides, the growth in test [13] was 64.8%; in test [14], 89.6%; in [15], 86.3%; in test [16], 85.3%; in test [17], 64.1%; in test [19], 69.7%.

For `O=C(Nc1ccc(-n2cc(-c3ccncc3)c(-c3ccc(O)c(Cl)c3)n2)cc1)Nc1ccc(Cl)c(C(F)(F)F)c1`, the growth in test [1] is -42.2% (active); in [2], 19.5%; in test [3], 19.1%; in [4] it was 13.6%; in test [5], 13.2%; in [6] it was -3.83% (active). Moreover, the growth in test [7] was 63.5%; in test [8] it was 7.92% (active); in test [9], 9.62% (active); in test [10], 4.23% (active); in test [11] it was -19.2% (active); in [12] it was 15.2%. The growth in [13] was 43.4%; in test [14] it was 42.2%; in test [15], 32.6%; in test [16], 22.8%; in [17], 1.16% (active); in test [19] it was 17.9%.

Take `O=C1c2ccccc2OC=C(c2ccccc2)N1CCCCNc1ccc(F)cc1`: the growth in test [1] was 89.2%; in test [2], 96.8%; in test [3] it was 77.4%; in test [4], 53.5%; in [5], 97.5%; in test [6] it was 85.8%. Further, the growth in test [7] was 98.3%; in test [8], 63.7%; in test [9], 48.4%; in test [10], 81%; in test [11], 69.8%; in [12] it was 80.6%. Besides, the growth in test [13] was 95.7%; in test [14] it was 89.9%; in test [15], 67.9%; in test [16] it was 81.9%; in [17], 110%; in [18], 94.7%. Also, the growth in test [19] was 85.8%.

`COc1ccc(-c2nn(-c3ccc(NC(=O)Nc4cc(C(F)(F)F)cc(C(F)(F)F)c4)cc3)cc2-c2ccncc2)cc1Cl`: the growth is -38.3% (active) in test [1]; 21.7% in test [2]; 17.2% in test [3]; 13.3% in [4]; 18.5% in test [5]; 5.4% (active) in test [6]. Besides, the growth is 0.688% (active) in test [7]; 9.25% (active) in [8]; 6.78% (active) in [9]; 1.23% (active) in test [10]; -29.3% (active) in test [11]; 12.9% in test [12]. The growth in test [13] was 17.7%; in [14], 47%; in [15], 22.9%; in test [16], 26.3%; in test [17], 3.27% (active); in test [19], 14%.

As to `O=C(Nc1ccc(-n2ccc3c(NC(=O)c4ccccc4)nccc32)cc1)Nc1cccc(C(F)(F)F)c1`, the growth in test [1] is 71.9%; in test [2], 65.5%; in test [3] it was 79.2%; in test [4], 78%; in [5], 62.2%; in test [6], 68.6%. For the same molecule, the growth in test [7] is 80.7%; in [8] it was 13.8%; in test [9] it was 35.9%; in [10], 18.8%; in [11] it was 19.4%; in [12], 48.5%. The growth in [13] was 81.8%; in test [14] it was 26%; in test [15], 92.2%; in test [16], 54.1%; in test [17], 15.2%; in [19], 65.7%.

Consider `COc1ccc(-c2nn(-c3cccc(Cl)c3)cc2-c2cc(-c3ccc(Br)cc3)[nH]c(=O)c2C#N)cc1`, for which the growth in [1] was 122%; in test [2], 88.4%; in [3], 67.9%; in [4], 87.3%; in test [5] it was 91.8%; in test [6], 82.9%. The growth in test [7] is 102%; in test [8], 75.4%; in test [9] it was 76%; in [10], 35.6%; in test [11], 75%; in test [12], 77.9%. Also, the growth was 105% in test [13]; -34% (active) in [14]; 89.1% in [15]; 92.9% in test [16]; 68% in [17]; 33% in [18]. The growth in test [19] is 65%.
